Data: PubChem BioAssay (Tox21)
Inconclusive results are not listed. Active and inactive are the calls of the source. Unless noted, calls follow the shape of the dose curve; as a rule, active = well fitted curve in the direction sought with a large enough effect in the repeat runs; inconclusive = weak or mixed curves; inactive = no such curve, though single readings can be large; an effect the other way counts as inactive or inconclusive.

Assays:
[1] = biological target: Retinoic acid receptor RXR-alpha (Homo sapiens) (UniProt P19793); assay: qHTS assay to identify small molecule agonists of the RXR signaling pathway (AID 1159527; calls by dose curve; also: nearly all actives have a fitted effect of over 35% in size)
Chain of Retinoic acid receptor RXR-alpha (Homo sapiens) (P19793 whole entry, looked up): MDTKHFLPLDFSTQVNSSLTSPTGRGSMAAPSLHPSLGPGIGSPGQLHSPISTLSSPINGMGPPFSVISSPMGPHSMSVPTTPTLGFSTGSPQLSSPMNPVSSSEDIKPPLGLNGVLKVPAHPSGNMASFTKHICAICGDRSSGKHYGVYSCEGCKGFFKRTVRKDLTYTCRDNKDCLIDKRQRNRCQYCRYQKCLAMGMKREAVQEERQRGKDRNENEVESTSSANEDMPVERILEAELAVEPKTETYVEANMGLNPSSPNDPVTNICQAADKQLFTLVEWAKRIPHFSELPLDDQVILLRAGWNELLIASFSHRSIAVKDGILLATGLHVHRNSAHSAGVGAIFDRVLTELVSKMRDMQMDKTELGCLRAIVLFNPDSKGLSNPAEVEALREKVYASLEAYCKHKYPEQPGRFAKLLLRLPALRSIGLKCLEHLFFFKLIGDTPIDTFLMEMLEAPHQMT
Procedure, shortened: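 Agonist mode; 9-cis retinoic acid positive control. HEK 293T UAS-bla reporter cells, 2% charcoal-stripped FBS, 16 hr compound exposure at 37 C/5% CO2. LiveBLAzer B/G FRET substrate 2 hr RT; ex 405, em 460/530 nm.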

[2] = qHTS assay to identify small molecule agonists of the RXR signaling pathway - cell viability counter screen (AID 1159529); also: series mostly up to about 77 µM; nearly all actives have a fitted effect of over 50% in size
Procedure, shortened: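 Luminescence from CellTiter-Glo (30 min, RT) measured viability in the same wells as the beta-lactamase reporter readout. Cells: GeneBLAzer RXR-alpha HEK 293T, 2% charcoal-stripped FBS. Compound exposure 16 hr, 37 C.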

[3] = qHTS assay to identify small molecule antagonists of the retinoid acid receptor (RAR) signaling pathway - cell viability counter screen (AID 1159551); also: nearly all actives have a fitted effect of over 35% in size
Procedure, shortened: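 Seed C3RL4 cells; next day add compound, then retinol to 1 uM final; incubate 6 h at 37 C; add CellTiter-Glo; read luminescence after 30 min at RT.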

[4] = qHTS assay to identify small molecule antagonists of the retinoic acid receptor (RAR) signaling pathway (AID 1159552; also: nearly all actives have a fitted effect of over 50% in size)
Procedure, shortened: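 Luminescence from a RARE luciferase reporter in C3RL4 cells served as read-out. Cells received compounds together with 1 uM final retinol and incubated 6 hr at 37 C before detection reagent was added for 30 min at room temperature.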

[5] = qHTS assay to identify small molecule agonists of the retinoic acid receptor (RAR) signaling pathway (AID 1159553)
Procedure, shortened: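 Activation of retinol signaling was monitored via a RARE luciferase reporter in C3RL4 cells. After 6 hr compound treatment at 37 C, detection reagent was added for 30 min at room temperature before luminescence reading.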

[6] = qHTS assay to identify small molecule antagonists of the estrogen related receptor (ERR) signaling pathway from Tox21 library - cell viability counter screen (AID 1224834); also: nearly all actives have a fitted effect of over 30% in size
Procedure, shortened: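 CellTiter-Fluor fluorescence measured; ERR cells; 17.5 h compound incubation at 37 C; 30 min reagent step.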

[7] = biological target: Luciferin 4-monooxygenase (Photinus pyralis) (UniProt P08659); assay: qHTS assay to identify small molecule inhibitors of firefly luciferase (AID 1224835); also: series mostly up to about 120 µM; nearly all actives have a fitted effect of over 25% in size
Chain of Luciferin 4-monooxygenase (Photinus pyralis) (P08659 whole entry, looked up): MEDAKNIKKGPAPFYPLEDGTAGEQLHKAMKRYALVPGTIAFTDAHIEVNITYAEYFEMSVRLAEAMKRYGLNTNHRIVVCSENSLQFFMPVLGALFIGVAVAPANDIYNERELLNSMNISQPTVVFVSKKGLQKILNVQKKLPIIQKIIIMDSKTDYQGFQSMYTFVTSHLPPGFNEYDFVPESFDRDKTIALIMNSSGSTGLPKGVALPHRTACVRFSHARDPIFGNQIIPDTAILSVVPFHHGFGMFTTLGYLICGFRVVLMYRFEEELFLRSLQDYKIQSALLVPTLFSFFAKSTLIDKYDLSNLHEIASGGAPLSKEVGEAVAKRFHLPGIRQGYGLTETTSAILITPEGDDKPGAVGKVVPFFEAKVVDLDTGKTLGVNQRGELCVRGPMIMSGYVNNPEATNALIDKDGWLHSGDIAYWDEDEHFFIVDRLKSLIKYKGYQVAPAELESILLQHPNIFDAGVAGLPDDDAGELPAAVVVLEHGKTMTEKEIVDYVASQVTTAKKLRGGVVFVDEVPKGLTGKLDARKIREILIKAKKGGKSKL
Procedure, shortened: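 Biochemical qHTS: compounds run as interplate titrations against purified firefly enzyme, with D-luciferin and ATP each at its KM concentration. Light output recorded by CCD imaging.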

[8] = qHTS assay to identify small molecule agonists of the constitutive androstane receptor (CAR) signaling pathway - cell viability counter screen (AID 1224836); also: series mostly up to about 92 µM; nearly all actives have a fitted effect of over 45% in size
Procedure, shortened: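 Viability read-out: CellTiter-Fluor fluorescence after 23 h compound exposure at 37 C/5% CO2 in double-stable HepG2-CYP2B6-hCAR cells, with PK11195 present at 0.75 uM final; compounds tested in 15-point titration.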

[9] = qHTS assay to identify small molecule antagonists of the constitutive androstane receptor (CAR) signaling pathway - cell viability counter screen (AID 1224837); also: series mostly up to about 92 µM; nearly all actives have a fitted effect of over 45% in size
Procedure, shortened: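 Using CellTiter-Fluor, viability is scored in HepG2 cells stably carrying hCAR and a 2.2kb CYP2B6 reporter after 23 hr compound exposure across 15 concentrations, with CITCO present at 50 nM.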

[10] = biological target: Nuclear receptor subfamily 1 group I member 3 (Homo sapiens) (UniProt Q14994); assay: qHTS assay to identify small molecule antagonists of the constitutive androstane receptor (CAR) signaling pathway (AID 1224838);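 also: HepG2 cells stably expressing hCAR with CYP2B6 luciferase reporter stimulated by CITCO; nearly all actives have a fitted effect of over 40% in size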
Chain of Nuclear receptor subfamily 1 group I member 3 (Homo sapiens) (Q14994 whole entry, looked up): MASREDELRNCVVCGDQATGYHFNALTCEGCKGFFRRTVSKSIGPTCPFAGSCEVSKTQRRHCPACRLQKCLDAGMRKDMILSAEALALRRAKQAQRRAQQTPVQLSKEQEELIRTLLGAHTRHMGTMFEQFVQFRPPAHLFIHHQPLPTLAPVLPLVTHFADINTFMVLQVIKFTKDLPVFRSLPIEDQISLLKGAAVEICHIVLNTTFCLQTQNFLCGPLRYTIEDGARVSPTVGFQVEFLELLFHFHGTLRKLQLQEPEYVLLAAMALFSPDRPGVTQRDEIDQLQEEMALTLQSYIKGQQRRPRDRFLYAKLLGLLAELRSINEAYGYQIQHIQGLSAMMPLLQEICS
Procedure, shortened: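 Reporter luminescence was quantified after 24 h exposure of hCAR/CYP2B6-2.2kb double-stable HepG2 cells to compounds at 15 concentrations in the presence of 50 nM CITCO final.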

[11] = biological target: Nuclear receptor subfamily 1 group I member 3 (Homo sapiens) (UniProt Q14994); assay: qHTS assay to identify small molecule agonists of the constitutive androstane receptor (CAR) signaling pathway (AID 1224839);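 also: HepG2 cells stably carrying human CAR and a CYP2B6 luciferase reporter; series mostly up to about 92 µM; nearly all actives have a fitted effect of over 15% in size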
Procedure, shortened: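 Luminescence read-out (ONE-Glo, 30 min, room temperature) from double-stable HepG2-CYP2B6-hCAR cells exposed 24 h to 15-point compound series in presence of 0.75 uM PK11195 final.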

[12] = qHTS assay to identify small molecule antagonists of the estrogen related receptor signaling pathway with the pleiotropic PPARgamma coactivator (PGC) from Tox21 10K library - cell viability counter screen (AID 1224840; active = well fitted cell-killing curve with a large enough effect in the repeat runs, not every such curve was filed as active; also: nearly all actives have a fitted effect of over 40% in size)
Procedure, shortened: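 Here the PGC/ERR cells serve as a cytotoxicity control: they are exposed to compounds for 17.5 hours at 37 C, and live-cell signal is quantified using CellTiter-Fluor fluorescence.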

[13] = qHTS assay to identify small molecule antagonists of the estrogen related receptor signaling pathway with the pleiotropic PPARgamma coactivator (PGC) from Tox21 10K library (AID 1224841; call rule not given here; also: series mostly up to about 92 µM; actives are mostly falling curves and most rising ones were filed inactive; nearly all actives have a fitted effect of over 50% in size)
Procedure, shortened: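 Each well held 2,000 PGC/ERR cells, pre-incubated six hours (37 C, 5% CO2). Test substances in DMSO were added by pin tool and left for 18 h at 37 C before luciferase detection by One-Glo.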

[14] = qHTS assay to identify small molecule agonists of the estrogen related receptor signaling pathway with the pleiotropic PPARgamma coactivator (PGC) from Tox21 10K library (AID 1224842); also: nearly all actives have a fitted effect of over 15% in size
Procedure, shortened: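 PGC/ERR reporter cell line, 2,000 cells per well, incubated 6 h at 37 C before 23 nL compound in DMSO was added. After 18 h at 37 C, One-Glo luminescence read following 30 min at room temperature.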

[15] = qHTS assay to identify small molecule antagonists of the estrogen related receptor (ERR) signaling pathway - cell viability counter screen (AID 1224818);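 also: series mostly up to about 46 µM; viability measured after 17.5 h of compound exposure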
Procedure, shortened: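 In the same ERR cell assay, compound-treated wells (17.5 h, 37 C) were multiplexed with a fluorogenic viability reagent, CellTiter-Fluor, read after 30 min to flag cytotoxic substances.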

[16] = qHTS assay to identify small molecule antagonists of the estrogen related receptor signaling pathway with the pleiotropic PPARgamma coactivator (PGC) cell viability counter screen (AID 1224822; also: series mostly up to about 46 µM)
Procedure, shortened: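 Compounds in DMSO, with positive and negative controls, were applied to PGC/ERR cells (2,000/well) and left 17.5 h at 37 C before CellTiter-Fluor detection.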

Measured: Potency

c1ccc(CC2=NCCN2)cc1
not listed: [15] | [16]
inactive: all other assays above

CC(C)CNCC(C)C
not listed: [14] | [15] | [16]
inactive: all other assays above

CCCCCCCCCCCC
not listed: [14] | [15] | [16]
inactive: all other assays above

CCOc1ccc(C(=O)OCCN(CC)CC)cc1
not listed: [15] | [16]
inactive: all other assays above

CC(=O)OCC(=O)[C@@]1(O)CC[C@H]2[C@@H]3CCC4=CC(=O)CC[C@]4(C)[C@H]3C(=O)C[C@@]21C
not listed: [7] | [10] | [11] | [13] | [14]
inactive: all other assays above

O=C(O)Cc1ccc(CCNS(=O)(=O)c2ccc(Cl)cc2)cc1
not listed: [14] | [15] | [16]
inactive: all other assays above

CCN(CC)CCNC(=O)c1cc(S(C)(=O)=O)ccc1OC
not listed: [7] | [10] | [11] | [13] | [14]
inactive: all other assays above

COC(=O)c1cc(C(=O)OC)cc(S(=O)(=O)O)c1
not listed: [14] | [15] | [16]
inactive: all other assays above

O=c1n(CCO)c(=O)n(CCO)c(=O)n1CCO
not listed: [13] | [14] | [15] | [16]
inactive: all other assays above

CO[C@]12C[C@@H](COC(=O)c3cncc(Br)c3)CN(C)[C@@H]1Cc1cn(C)c3cccc2c13
not listed: [14] | [15] | [16]
inactive: all other assays above
